# Bioassay records from PubChem.
# Rows were chosen to be rich in hits. Some 2.2% of all compounds tested hit in one or more screens of this group.
# GLP-1R inv ag – acts as inverse agonist at human GLP-1 receptor | P43220 | HEK293 GLP-1R CRE-luciferase, luminescence, 24 h; GLP-1R form is constitutively active | Potency, µM (doses to about 38.3 µM), for inactives: at the top dose activity change, negative = inhibition, hits mostly inhibitors | 410,000 tested, 1.6% active; note: potency is the fitted concentration of half-maximal effect; % is set by controls: 0 for no effect and ±100 for the full control effect; nearly all actives have a fitted effect of over 55% in size
# Target sequence (P43220 whole entry, looked up): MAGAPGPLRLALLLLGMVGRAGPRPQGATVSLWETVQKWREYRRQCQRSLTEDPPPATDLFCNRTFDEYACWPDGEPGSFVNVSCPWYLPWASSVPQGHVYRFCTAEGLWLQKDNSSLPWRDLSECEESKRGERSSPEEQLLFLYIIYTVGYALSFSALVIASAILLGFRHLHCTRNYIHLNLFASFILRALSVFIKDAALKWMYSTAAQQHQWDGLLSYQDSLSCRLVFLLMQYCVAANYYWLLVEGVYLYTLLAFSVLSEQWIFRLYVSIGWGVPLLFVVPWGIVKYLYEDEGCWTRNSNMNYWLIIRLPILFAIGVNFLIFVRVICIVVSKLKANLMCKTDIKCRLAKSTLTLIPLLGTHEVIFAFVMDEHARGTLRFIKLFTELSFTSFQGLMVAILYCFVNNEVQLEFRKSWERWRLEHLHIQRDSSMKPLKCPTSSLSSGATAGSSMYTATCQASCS
#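 HEK293 cells stably co-expressing constitutively active GLP-1R and a cAMP-responsive luciferase reporter were seeded in DMEM with 10% Nu serum, given compounds after 12 h, and incubated 24 h at 37 deg C. Luminescence was then read.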
# CCT modulator – changes cytosolic chaperonin activity; purified chaperonin ATPase assay, HTRF ADP detection, 30 min; activity change, % (no concentration beside the values), hits read low; 360,000 tested, 0.3% active; AID 651819; in the data active = activity change below about -30%; note: % is set by controls: 0 for no effect and ±100 for the full control effect
#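 We incubate TRiC, 40 or 20 nM final, with library compounds at 76 uM and 10 uM ATP for 30 min at 37 °C. ADP formed is detected with Transcreener HTRF reagents after 30 min at room temperature.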
# GLP-1R agonist – activates the human GLP-1 receptor. P43220. HEK293 GLP-1R CRE-luciferase, luminescence, 4-6 h; cells express a hypersensitive GLP-1R form. Potency, µM (series often up to 45.6 µM), for the others: at the top dose activation, hits mostly activators. 380,000 tested, 0.007% active; note: potency is the fitted concentration of half-maximal effect; % of control where 0% means no effect
# MmCpn inh – M. maripaludis TRiC chaperonin inhibition | purified Mm-Cpn ATPase, ADP Transcreener TR-FRET | Potency, µM (doses to about 76.9 µM), inactives show top-dose activity, negative = inhibition, hits mostly inhibitors | 330,000 tested, 0.031% active | AID 504842; note: potency is the fitted concentration of half-maximal effect; % is set by controls: 0 for no effect and ±100 for the full control effect; nearly all actives have a fitted effect of over 80% in size
#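 25 nM Mm-CPN + cpd, 10 min 37°C; + 10 uM ATP, 30 min 37°C; buffer 30 mM Tris pH 7.4, 100 mM KCl, 5 mM MgCl2, 1 mM DTT; Transcreener ADP HTRF detection 30 min RT.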
# uPA surface inh – cell surface uPA generation inhibition | cell surface uPA generation assay, qHTS | Potency, µM (doses to about 38.3 µM), inactives show at the top dose activity change, negative = inhibition, usual class: inhibitors | 330,000 tested, 0.31% active | AID 540303; active = well fitted inhibition curve with a large enough effect; inconclusive = small, poorly fitted or top-dose-only effect; inactive = no such curve, though single readings can be large or run the other way; tested in mouse RAW 264.7 cells; note: potency is the fitted concentration of half-maximal effect; % is set by controls: 0 for no effect and ±100 for the full control effect; nearly all actives have a fitted effect of over 55% in size
# GLP1R cytotox – cytotoxic in the GLP-1 receptor inverse agonist counter-screen | Potency, µM (top dose mostly 38.3 µM), for inactives: at the highest dose activity change, negative = inhibition, usual class: inhibitors | HEK293 cAMP-luciferase reporter cells, luminescence, 24 h | 410,000 tested, 0.13% active;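 note: loss of luciferase light is scored as toxicity; potency is the fitted concentration of half-maximal effect; % is set by controls: 0 for no effect and ±100 for the full control effect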
#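 Quantitative HTS format, 1536 wells, 200 cells/uL seeded. Compounds: 23 nL, 24 h, 37 °C. Detection: luciferase reagent, luminescence at 12 min RT; decreased signal taken as cytotoxic.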
# * = called active by the depositor; ? = inconclusive; . = not tested or not shown; ! = a repeat was not active; [ ] = another dose, or the depositor's remark. Unless noted, calls come from the whole dose curve; as a rule, active = well fitted curve in the direction sought with a large enough effect; inconclusive = small, poorly fitted or top-dose-only effect, or another doubt; inactive = no such curve, though single readings can be large; an effect the other way counts as inactive or inconclusive.
SMILES,GLP-1R inv ag,CCT modulator,GLP-1R agonist,MmCpn inh,uPA surface inh,GLP1R cytotox
CCOC(=O)c1sc(N)c(C#N)c1CSc1nnc(C2CC2)n1N,10%,-39*,4%,1%,6%,3%
COc1ccccc1NC(=S)N(Cc1ccco1)Cc1cc2cc(C)c(C)cc2[nH]c1=O,?,-1,10%,1%,4µM*,?
CSCCC(NC(=O)c1ccccc1)C(=O)N1CC=C(c2ccccc2)CC1 (centres undefined),10µM*,-1,-3%,1%,-13%,-22%
CCCCOc1ccc(C2=NC(c3ccncc3)=Nc3ccc(OCC)cc3N2)cc1,-2%,.,.,.,.,-2%
Cc1ccc(-n2nnnc2SCC(=O)Nc2ccc(N3CCN(C)CC3)cc2)c(C)c1,3.5µM*,0,12%,-3%,7%,-16%
Cc1cc(N2CCCC2)nc2ccc(NC(=S)NCCCN3CCC(C)CC3)cc12,5µM*,0,-2%,0%,-5%,?
CCCCCCCCCCCCCCCC[n+]1cccc2ccccc21,?,0,-18%,-4%,-9%,?
CN1CCN(c2ccc(NC(=O)c3ccc(-c4ccc(Cl)cc4)o3)cc2)CC1,4µM*,1,27%,1%,-1%,?
CCN(CC(=O)Nc1cc(S(=O)(=O)N2CCCCC2)ccc1C)Cc1ccccc1,6.3µM*,-1,5%,0%,-1%,2%
CN(C)CCOc1ccccc1Cc1ccccc1 (tested in a mixture with another compound),.,.,7%,.,.,.
COc1ccc(-c2cc(=O)c3c(O)c(OC)c(O)cc3o2)cc1,-27%,0,-4%,.,10µM*,-1%
Cc1ccc(Cn2ccsc2=NC(=O)COC(=O)c2ccc(NC(=O)CC#N)cc2)cc1,-2%,-2,1%,-16%,16%,10%
CCN(CC)CCn1c2c(c(SCC(=O)Nc3cccc4ccccc34)nc1=O)CCC2,?,1,4%,3%,-28%,-28%
O=S(=O)(c1cccc(-c2nnc(-c3ccc(Br)cc3)o2)c1)N1CCCCCC1,6%,-58*,-6%,-3%,0%,-9%
NC(N)=N/N=C/c1ccc(Br)cc1,5µM*,-2,-5%,1%,?,?
CC(C)C(=O)NC(=S)Nc1ccc(S(=O)(=O)NC2CCCCC2)cc1,10µM*,-2,4%,-1%,2%,1%
COc1cccc(NC(=O)CSc2nc3c(sc4ccccc43)c(=O)n2CCCN2CCCC2)c1,10µM*,-3,15%,-8%,0%,?
Cc1oc2c(c1C(=O)c1ccccc1)C(=O)C(=O)c1ccccc1-2,4.5µM*,3,-51%,-5%,-11%,?
N=c1ccn2c(n1)O[C@H]1[C@H](O)[C@@H](CO)O[C@H]12,?,-1,-2%,2%,?,-7%
COc1ccc2[nH]c(-c3cccc(F)c3)cc(=O)c2c1,-27%,-1,10%,1%,0.35µM*,?
CCC(C)(C)NC(=O)C(c1ccc(F)cc1)N(Cc1ccc(OC)cc1)C(=O)c1cnccn1 (centres undefined),-8%[7.66 µM],1,10%,1%,3%,0%[7.66 µM]
CCn1c2ccccc2c2cc(/C=N/n3c(-c4cc(C)[nH]n4)n[nH]c3=S)ccc21,2.5µM*,-2,17%,1%,6%,-23%
Cc1ccc(-c2cn(-c3ccc(Cl)cc3)c(S(=O)(=O)CC(=O)Nc3ccccc3)n2)cc1,?,.,.,.,.,-21%
O=C(c1ccncc1)N1N=C(c2ccc(Br)cc2)CC1c1ccccc1O (centres undefined),?,-1,7%,1%,9%,0%
CCc1ccc(NC(=O)c2cccc(N3CCCS3(=O)=O)c2)cc1,?,.,.,.,.,-8%
Cc1ccccc1NC(=O)c1c(NC(=O)C(C)Oc2cccc(Cl)c2)sc2c1CCCC2 (centres undefined),21%,.,.,.,.,-1%
